Only some compounds are listed: those with a hit (about 12% of all), similar ones and a draw of the others.
HP1b chromo inh: HTS for Inhibitors of HP1-beta Chromodomain Interactions with Methylated Histone Tails; Chromobox protein homolog 1 (Homo sapiens), P83916; AlphaScreen HP1-beta / biotin-H3K9me3 peptide binding; Potency, µM (series often up to 114 µM), for the others: at the highest dose activity change, negative = inhibition, hits mostly inhibitors; actives 0.56% (n = 390,000); note: nearly all actives have a fitted effect of over 70% in size
Target sequence (P83916 whole entry, looked up): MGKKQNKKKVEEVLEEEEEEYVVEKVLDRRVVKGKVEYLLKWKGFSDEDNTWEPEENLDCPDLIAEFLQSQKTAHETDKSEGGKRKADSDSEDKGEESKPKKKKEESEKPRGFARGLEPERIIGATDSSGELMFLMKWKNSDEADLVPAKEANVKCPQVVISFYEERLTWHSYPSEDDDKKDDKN
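AlphaScreen: HP1-beta (50 nM) preformed 30 min with biotin-H3(1-18)K9me3 peptide (50 nM) in PBS pH 7.4, 0.01% Tween-20. Compound added for 30 min at RT, then streptavidin donor/nickel chelate acceptor beads (10 ug/mL) for 30 min.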
TDP1 block: qHTS Assay for Inhibitors of Tyrosyl-DNA Phosphodiesterase (TDP1) | Tyrosyl-DNA phosphodiesterase 1 (Homo sapiens), Q9NUW8 | recombinant TDP1, AlphaScreen DNA substrate cleavage | Potency, µM (top dose mostly 130 µM), inactives show top-dose activity change, negative = inhibition, most hits filed as inhibitors | actives 0.28% (n = 350,000); note: % is set by controls: 0 for no effect and ±100 for the full control effect; nearly all actives have a fitted effect of over 40% in size
Target sequence (Q9NUW8 whole entry, looked up): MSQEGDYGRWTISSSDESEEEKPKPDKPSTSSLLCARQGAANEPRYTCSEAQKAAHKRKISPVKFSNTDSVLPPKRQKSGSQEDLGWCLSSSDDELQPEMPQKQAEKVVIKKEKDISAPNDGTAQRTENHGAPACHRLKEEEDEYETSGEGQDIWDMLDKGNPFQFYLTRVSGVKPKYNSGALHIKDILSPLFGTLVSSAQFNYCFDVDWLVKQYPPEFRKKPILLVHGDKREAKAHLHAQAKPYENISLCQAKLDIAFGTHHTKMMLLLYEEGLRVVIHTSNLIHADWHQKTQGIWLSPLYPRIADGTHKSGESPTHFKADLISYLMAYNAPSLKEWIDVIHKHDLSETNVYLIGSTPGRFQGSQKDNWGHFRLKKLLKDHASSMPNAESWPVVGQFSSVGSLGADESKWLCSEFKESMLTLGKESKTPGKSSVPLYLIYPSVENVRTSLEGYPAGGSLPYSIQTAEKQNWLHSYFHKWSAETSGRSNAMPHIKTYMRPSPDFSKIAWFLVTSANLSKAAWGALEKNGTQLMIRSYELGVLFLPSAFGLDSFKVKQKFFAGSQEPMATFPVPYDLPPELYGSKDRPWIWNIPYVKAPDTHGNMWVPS
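E. coli-derived human Tdp1, 1 nM final. Cpd preinc 15 min RT; substrate 15 nM final, 5 min RT; AS bead mix 10 ug/ml final, 10 min RT. Signal loss = tyrosine-FITC cleavage. No-enzyme wells = max signal.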
JMJD2A Tudor: qHTS Assay for Inhibitors of JMJD2A-Tudor Domain; Lysine-specific demethylase 4A (Homo sapiens), O75164; AlphaScreen JMJD2A-Tudor / H3K4me3 peptide binding; Potency, µM (highest dose often 114 µM), for the others: at the highest dose activity change, negative = inhibition, usual class: inhibitors; actives 4.4% (n = 390,000); AID 504339, 2011; note: % is set by controls: 0 for no effect and ±100 for the full control effect; nearly all actives have a fitted effect of over 50% in size
BAZ2B block: qHTS Assay for Inhibitors of BAZ2B; Bromodomain adjacent to zinc finger domain protein 2B (Homo sapiens), Q9UIF8; AlphaScreen BAZ2B-H3K14Ac peptide displacement; Potency, µM (titrated, usually from 114 µM), for the others: top-dose activity change, negative = inhibition, usual class: inhibitors; actives 4.4% (n = 360,000); note: % is set by controls: 0 for no effect and ±100 for the full control effect; nearly all actives have a fitted effect of over 60% in size
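Complex of BAZ2B and biotin-H3K14Ac (50 nM apiece) forms over 30 min at RT, then faces library compounds up to 110 uM for another 30 min; AlphaScreen beads added, 20 min dark incubation, luminescence read.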
Sfp inh: qHTS Assay for Inhibitors of Bacillus subtilis Sfp phosphopantetheinyl transferase (PPTase); 4'-phosphopantetheinyl transferase ffp (Bacillus subtilis), Q9F4F7; Biochemical Sfp PPTase activity, qHTS; Potency, µM, without a hit: largest response in the series, negative = inhibition, usual class: inhibitors; actives 3.5% (n = 310,000); AID 1490, 2009;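 note: the enzyme is Sfp with the accession as filed and its product quenches rhodamine fluorescence; 0% = enzyme reaction without inhibitor and -100% = no enzyme wells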
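Step 1, compound plus 15 nM Sfp-PPTase, 15 min, room temperature. Step 2, add rhodamine-CoA (5 uM) and BHQ-2-YbbR (12.5 uM). Step 3, read 525/598 nm fluorescence at 0 and 30 min.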
G9a inh: qHTS Assay for Inhibitors of Histone Lysine Methyltransferase G9a; actives 8.8% (n = 350,000); G9a H3K9 monomethylation, AlphaScreen, 2 h; Potency, µM (titrated, usually from 102 µM), for inactives: at the highest dose activity, negative = inhibition, most hits filed as inhibitors; Histone-lysine N-methyltransferase EHMT2 (Homo sapiens), Q96KQ7; note: % is set by controls: 0 for no effect and ±100 for the full control effect; nearly all actives have a fitted effect of over 75% in size
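Compounds were preincubated with 20 nM G9a for 15 min, after which biotinylated H3K9 peptide (500 nM) and SAM (20 uM) started a 2 h room-temperature reaction. Monomethylated product was quantified by antibody-based AlphaScreen chemiluminescence.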
Numbers without * were called inactive; ? = inconclusive; nt = no result given; [ ] = remark or other dose. Calls come from the whole dose curve; as a rule, active = well fitted curve in the direction sought with a large enough effect; inconclusive = small, poorly fitted or top-dose-only effect, or another doubt; inactive = no such curve, though single readings can be large; an effect the other way counts as inactive or inconclusive. Potency is the fitted concentration of half-maximal effect.

SMILES | HP1b chromo inh | TDP1 block | JMJD2A Tudor | BAZ2B block | Sfp inh | G9a inh
CCc1ccc(/C=C2/SC(=S)N(CCCC(=O)Nc3ccccc3C(=O)O)C2=O)cc1 | -8% | 6% | 50µM* | -27% | 16% | ?
CC(=O)Nc1ccc(NC(=O)COC(=O)c2ccc(S(=O)(=O)NCc3ccco3)cc2)cc1 | 17%[57 µM] | -2% | -3% | nt | nt | nt
COc1ccccc1-n1c(CNC(=O)c2cccs2)n[nH]c1=S | 13% | -7% | ? | -17% | 6% | ?
[O-][n+]1onc2c1CCC(=N/O)/C2=N\Nc1ccccc1 | nt | 6% | nt | 50µM* | 32µM* | 25µM*
CN1C(=O)N(CC(=O)Nc2cccc(S(=O)(=O)N(C)c3ccccc3)c2)C(=O)C12CCCCC2 | 3% | 0% | -28% | 5% | nt | 56µM*
COc1cc(-c2nnc3sc(Cc4ccc(Cl)cc4)nn23)cc(OC)c1OC | -17% | nt | -20% | nt | nt | nt
O=C(NCCCN1CCCC1)c1ccc2c(Cl)c3c(nc2c1)CCCC3 | -10% | 0% | -26% | -16% | 79µM* | ?
Clc1ccccc1-c1nnc(SCc2nc(-c3ccccc3)no2)n1-c1ccccc1 | 28% | 6% | -19% | -22% | nt | -19%[59 µM]
Cc1ccc(S(=O)(=O)Nc2cc(C)cn(Cc3ccc(F)cc3)c2=O)cc1 | 12% | nt | -8% | -13% | 15% | -15%
O=c1c(CCc2ccccc2)nc2cnc(N3CCNCC3)nc2n1Cc1ccc(F)cc1 | nt | nt | nt | nt | 50µM* | 2%[12.7 µM]
O=C1C(=Cc2ccc(Br)o2)C(=O)c2ccccc21 | ? | ? | 7.9µM* | 13µM* | 56µM* | 20µM*
O=C(Oc1c(CN2CCOCC2)cc(Cl)c2cccnc12)c1ccccc1Br | 18% | 8% | 40µM* | 20µM* | -5% | -7%
CCc1nnc(NS(=O)(=O)c2ccc(NC(=S)NC(=O)c3cccnc3)cc2)s1 | 48% | -6% | 9% | 2% | -2% | nt
CCc1ccccc1-n1c(SCC(=O)Nc2ccc(C)cc2)nc2n[nH]c(C)c2c1=N | 45% | 2% | -8% | -2% | nt | 7%[59 µM]
O=C(CNC(=O)c1ccc2c(c1)OCO2)N/N=C/c1cc(Br)ccc1O | 13% | -5% | ? | -9% | 20% | 79µM*
O=C1CC(c2ccccc2)n2nc(NC(=O)c3ccccn3)nc2N1 (stereo not given) | 45% | 2% | 7.9µM* | -107% | ? | 13%
Cc1cccc(Nc2nc(-c3ccc(O)c(O)c3)cs2)n1 | ? | 9% | ? | 50µM* | -12% | 40µM*
S=c1[nH]nc(COc2ccccc2)n1/N=C/c1cccs1 | -20% | 0% | ? | -29% | 79µM* | 1.4µM*
COc1ccc(/C=C2\SC(=O)N(CCC(=O)N3CCN(C)CC3)C2=O)cc1 | 23% | nt | -8% | -6% | 12% | 4%
Cc1nnc(NC(=O)C2CCN(C(=O)c3ccsc3)CC2)s1 | 53% | nt | 3% | nt | nt | nt
CC(=O)C1=C(O)C(=O)OC1c1ccc(C)cc1 (stereo not given) | 20% | -2% | -17% | -14% | 8% | -10%[59 µM]
CC1CCCC(C)N1C(=O)COC(=O)c1cc(-c2cccs2)nn1-c1ccccc1 (stereo not given) | 12% | nt | -20% | -3% | nt | 19%[0.501 µM]
O=[N+]([O-])c1ccc(Cl)cc1Sc1cccc2cccnc12 | 7% | 1% | -7% | -6% | 16% | -4%[59 µM]
O=c1c(/C=N/OCc2ccc(Cl)cc2Cl)c[nH]n1-c1cccc(Cl)n1 | 15% | 11% | -30% | -5% | 2% | 3%
COc1ccc(/C=C(/C#N)C(=O)Nc2cccc([N+](=O)[O-])c2)cc1C(=O)O | -18% | -1% | -25% | ? | 14% | 45µM*
SMILES | HP1b chromo inh | TDP1 block | JMJD2A Tudor | BAZ2B block | Sfp inh | G9a inh
CCc1noc(C)c1C(=O)Nc1ccc(S(=O)(=O)N2CCC(C)CC2)cc1 | 24% | -4%[0.505 µM] | 5% | -6% | nt | 2%
CCOC(=O)C1CCCN(C2=NC(=O)/C(=C/c3ccc(OC)cc3OC)S2)C1 (stereo not given) | -20% | nt | -36% | -27% | 45µM* | 25µM*
Cc1ccc(NC(=O)Nc2c(C)n(C)n(-c3ccccc3)c2=O)cc1C | ? | 2% | 14µM* | -16% | 5% | -23%
CC1(C)CC(NC(=O)c2ccc(-c3ccc([N+](=O)[O-])cc3)o2)CC(C)(C)N1 | 16% | 6% | -32% | -33% | -23% | 45µM*
Cc1c(C(=O)NCc2ccccc2Cl)sc2ncnc(N(C)C3CCCCC3)c12 | 45% | 3% | -11% | 1% | nt | -21%[59 µM]
CN1CCN(c2ncc3nc(-c4cccs4)c(=O)n(Cc4ccc(F)cc4)c3n2)CC1 | nt | nt | nt | nt | ? | 18%[0.501 µM]
CCCCCn1c(=O)c(C(=O)c2ccccc2)nc2ccccc21 | -2% | 3% | -21% | -1%[57.1 µM] | 9% | -15%[59 µM]
Cc1ccc(N2CCN(C(=O)Nc3cccc([N+](=O)[O-])c3)CC2C)cc1 (stereo not given) | ? | -3% | ? | 56µM* | 12% | ?
CC(C)C[C@@H](CN)NC(=O)c1nc[nH]c1C(=O)N[C@@H](CC(C)C)C(=O)CNC[C@H](C)NC(=O)c1nc[nH]c1C(=O)N[C@@H](C)C(=O)O | 50% | nt | 79µM* | nt | nt | nt
CC(OC(=O)c1ccc([N+](=O)[O-])o1)C(=O)Nc1nc(-c2ccc(F)c(F)c2)cs1 (stereo not given) | -19% | -1% | ? | ? | nt | 28µM*
CCN(CC)c1cc(C)c2cc(NC(=O)c3ccc(OC)c(OC)c3)ccc2n1 | 29% | 9% | -17% | -20% | nt | -4%[59 µM]
O=C(N/N=C/c1sc(=O)n(-c2ccccc2)c1Cl)c1ccncc1 | 14% | 6% | -15% | 0% | -17% | 50µM*
Cc1ccc(N2CCN(CC3CC=CCC3)CC2)cc1 (stereo not given) | ? | 5% | ? | ? | -2% | -12%[59 µM]
COC(=O)c1c(Cl)c2n3ccccc3c(C)c(-c3ccccc3)c-2c1C(=O)OC | ? | -3% | ? | ? | -28% | 8.9µM*
Cn1c(CCC(=O)Nc2ccc(S(C)(=O)=O)cc2)nc2cc(S(=O)(=O)N3CCOCC3)ccc21 | 22% | nt | -1% | nt | nt | nt
OC(CNCC1(N2CCCCC2)CCCCC1)COc1ccc(Cl)cc1Cl (stereo not given) | ? | -2% | 2.8µM* | -31% | -5% | 50µM*
CC1(C)CC2CC(C)(CN2C(=O)COC(=O)c2cccc([N+](=O)[O-])c2)C1 (stereo not given) | 24% | 2% | -3% | nt | nt | nt
Cc1cc(Nc2ccc(Cl)cc2)nc(NCc2ccccc2)n1 | -7% | 3% | ? | ? | 20µM* | -16%[59 µM]

Source: PubChem BioAssay (National Center for Advancing Translational Sciences (NCATS))
